# KB-V1 cytotox = KB-V1 MDR subline cytotoxicity | KB-V1 MDR cells viability, CellTiter-Glo, 72 h | Potency, µM (doses to about 46.1 µM), usual class: cytotoxic | actives 3.4% (n = 400,000) | AID 1347076; further: nearly all actives have a fitted effect of over 60% in size
#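 KB-V1 cells (P-gp-expressing MDR subline of KB-3-1) in phenol-red-free DMEM with 10% FBS were exposed to library compounds over a concentration series for 72 h at 37 degrees C. Viability read by CellTiter-Glo luminescence; concentration-effect curves fitted after normalization.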
# DT40 TDP1 CPT = DT40-hTDP1 cell growth loss with CPT. chicken DT40 Tdp1-/-;hTDP1 cells + 20 nM CPT, ATP luminescence, 48 h. Potency, µM (highest dose often 46.2 µM), for inactives: at the highest dose activity change, negative = growth inhibition, actives largely listed as inhibitors. actives 12% (n = 420,000). AID 686979; further: nearly all actives have a fitted effect of over 55% in size
#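 Cell growth measured by CellTiter-Glo luminescence after a minimum 48 h, 37 C compound exposure with 20 nM CPT in Tdp1-knockout DT40 cells stably expressing hTDP1, seeded 400/well; qHTS titration format.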
# KB-3-1 cytotox = KB-3-1 parental cell cytotoxicity; KB-3-1 viability, CellTiter-Glo ATP luminescence, 72 h; Potency, µM (titrated, usually from 46.1 µM), most hits filed as cytotoxic; actives 1.4% (n = 400,000); further: nearly all actives have a fitted effect of over 60% in size
#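 Cytotoxicity in the drug-sensitive parental line KB-3-1 was scored as loss of CellTiter-Glo luminescence following 72 h incubation with compound. Values come from curve fitting of normalized concentration-response data.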
# DT40 TDP1 no CPT = qHTS for Inhibitors of human tyrosyl-DNA phosphodiesterase 1 (TDP1): qHTS in cells in absence of CPT; DT40 Tdp1-/- hTDP1 cells, no CPT, ATP luminescence, 48 h; Potency, µM (top dose mostly 46.2 µM), for the others: top-dose activity change, negative = growth inhibition, hits mostly inhibitors; actives 15% (n = 420,000); AID 686978, 2013; further: nearly all actives have a fitted effect of over 55% in size
#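 Compound effects on proliferation are scored in DT40 Tdp1-/-;hTDP1 cells in the absence of CPT. ATP levels (CellTiter-Glo luminescence) are recorded after a ≥48 hr, 37 °C incubation.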
# HT1080NT lethal = kills 2HG-producing HT-1080-NT fibrosarcoma cells. Potency, µM (titrated, usually from 46.1 µM), for inactives: top-dose activity, negative = less viability, usual class: cytotoxic. AID 686970. HT-1080-NT fibrosarcoma viability, CellTiter-Glo ATP luminescence, 48 h. actives 1.6% (n = 360,000);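 further: NT is the 2HG producing partner of a matched IDH1 knockdown line; 0% = DMSO-treated cells and -100% = media-only wells without cells; nearly all actives have a fitted effect of over 55% in size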
#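 HT-1080-NT fibrosarcoma cells (2HG-overproducing), 750 cells/well in RPMI with 5% FBS, dosed after 2 h and incubated 48 h at 37C. CellTiter-Glo luminescence normalized to DMSO and no-cell wells; concentration-response curves fitted and classed.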
# HT1080 IDH1KD tx = toxicity to HT-1080 IDH1 knockdown cells (counter line) | HT-1080 IDH1 knockdown viability, ATP luminescence, 48 h | Potency, µM (doses to about 46.1 µM), for the others: at the highest dose activity, negative = toxicity, hits mostly cytotoxic | actives 2% (n = 360,000) | AID 686971;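 further: 0% = DMSO wells and -100% = cell-free medium wells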
#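 Assay cells: HT-1080 with IDH1 knockdown, 750 per well, RPMI/5% FBS. Exposure: 48 h at 37 °C following 2 h pre-incubation. Read: CellTiter-Glo luminescence; fitted concentration-response, curve class assigned.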
# * hit, by the source's call; i = inactive; ? = inconclusive; . = no result shown. Hits are enriched below; roughly 19% of the tested compounds scored in any of these assays. The call rests on the fitted dose curve; in most records, active means well fitted curve in the direction sought with a large enough effect; inconclusive means small, poorly fitted or top-dose-only effect, or another doubt; inactive means no such curve, though single readings can be large; an effect the other way counts as inactive or inconclusive. Unless noted, on the % scale 0 is the no-effect control and ±100 the full control effect; potency means the concentration at half of the fitted maximal effect.
SMILES,KB-V1 cytotox,DT40 TDP1 CPT,KB-3-1 cytotox,DT40 TDP1 no CPT,HT1080NT lethal,HT1080 IDH1KD tx
CC1(Cc2ccc(OC(F)(F)F)cc2)C(=O)Nc2c(Cl)ccc(Cl)c21 (centres undefined),i,?,i,?,?,?
COc1ccc(NC(=O)c2c(-c3ccc(C)cc3)nnc3ccccc23)cc1OC,i,-15%,i,-20%,.,.
CN(c1ccccc1)S(=O)(=O)c1cccc(NC(=O)Cn2cnc3c2c(=O)n(C)c(=O)n3C)c1,?,23µM*,?,16µM*,-12%,-2%
Cc1ccc(CCNC(=O)c2c(C)oc3ncnc(N4CCOCC4)c23)cc1,.,10%,.,-13%,.,.
Cc1ccc(C)c(NC(=O)CCS(=O)(=O)c2cccc3nsnc23)c1,i,-11%,i,-8%,.,.
Cc1ccc(-n2nc(CO)c(C(=O)NC(C)CCCc3ccccc3)n2)cc1 (centres undefined),.,?,.,21µM*,.,.
COc1ccc(C(c2nnnn2-c2c(C)cccc2C)N2CCN(C/C=C/c3ccccc3)CC2)cc1 (centres undefined),?,?,i,?,-4%,3%
O=C(NCc1ccco1)c1cccc(-c2nnc(-c3ccccc3)o2)c1,?,21µM*,?,?,-6%,-30%
O=C(NCc1ccc(OC(F)(F)F)cc1)c1cc(-c2ccccc2)nn1CC1CC(c2cccnc2)=NO1 (centres undefined),21µM*,?,i,?,-2%,-1%
CCOC(=S)SCc1cn2cccc(C)c2n1,i,-19%,i,-3%,3%,10%
Cc1ccc(NC(=S)/N=C(\N)Nc2nc(C)c3ccccc3n2)cc1C,?,?,?,?,-3%,-22%
COc1ccc(CNCc2ccc(OC)c3ccccc23)cc1,i,?,i,?,-17%,-23%
COc1ccc(C)cc1N(C)C(=O)c1c2c(nc3ccccc13)C(=O)N(C1CCCCC1)C2,i,?,i,?,.,.
Cc1ccc(Cl)cc1N1CCN(C(=O)c2cc3c(=O)n(C)c4ccccc4c3s2)CC1,i,8%,i,2%,.,.
Cc1ccc(S(=O)(=O)Nc2cccc(-c3ccc(N4CCCCCC4)nn3)c2)cc1C,?,?,i,23µM*,?,-8%
Cc1nc2c3ccccc3nc(NNC(=O)CCC(=O)N3CCN(c4cccc(C(F)(F)F)c4)CC3)n2n1,i,21µM*,?,23µM*,.,.
Cc1cc(C)cc(NC(=S)/N=C(\N)Nc2nc(C)c3ccccc3n2)c1,18µM*,21µM*,?,15µM*,1%,-14%
COCCN(C(=O)c1snc(C(N)=O)c1N)C(C(=O)NC1CCCCC1)c1ccc(N(C)C)cc1 (centres undefined),i,-26%,i,15µM*,11%,2%
COc1cc(OC)c(OC)cc1/C=N/NC(=O)c1cc(-c2cccn2C)n[nH]1,i,-3%,i,2%,0%,1%
Cc1ccc(-c2nc(C)c(CCNC(=O)C(=O)Nc3cc(C)ccc3C)s2)cc1,i,.,i,.,.,.
O=C(O)c1ccc(N=C2c3ccccc3-c3ccccc32)cc1,i,9%,i,19%,17%,23%
CC1(C)CC2CC(C)(CN2C(=O)c2ccc([N+](=O)[O-])cc2)C1 (centres undefined),i,21µM*,i,?,1%,-17%
COc1ccc(-c2nnc(SCC(=O)c3ccc(C)o3)o2)cc1,23µM*,?,?,?,2%,-2%
CC1(C)C(=O)C2(CCCC2)C(=O)OC1c1ccco1 (centres undefined),i,-9%,i,-17%,2%,-2%
COc1ccc(-c2nc(CN3CCN(c4ccccc4OC)CC3)c(C)o2)cc1,?,?,i,?,-13%,-16%
SMILES,KB-V1 cytotox,DT40 TDP1 CPT,KB-3-1 cytotox,DT40 TDP1 no CPT,HT1080NT lethal,HT1080 IDH1KD tx
COc1cccc(C(=O)NC2CCCc3c2cnn3-c2ccc(C)c(C)c2)c1OC (centres undefined),i,?,i,?,4%,1%
COc1ccc2c(c1)cc1c(=O)n(CC(=O)NC(C)C)nc(C)n12,?,-6%,i,-15%,.,.
O=[N+]([O-])c1ccccc1S(=O)(=O)N1CCN(c2nc(-c3cccs3)nc3ccccc23)CC1,i,?,i,?,.,.
COc1cccc(-c2cc(C(=O)N3CCOCC3)no2)c1,i,0%,i,-13%,4%,-2%
COc1ccc(NC(=O)C[C@H]2C(=O)N(Cc3ccccc3)C[C@@H]2Cc2ccccc2)cc1,?,18µM*,i,?,-19%,-18%
O=C(Nc1cccc(NC(=O)c2ccco2)n1)c1ccco1,i,?,i,?,9%,9%
CCOC(=O)c1c(C=O)c(C)n(Cc2ccc(C)cc2)c1C,?,?,?,23µM*,-22%,?
O=C(Nc1ccc(N2CCOCC2)nc1)c1ccc(C(F)(F)F)cc1,8.2µM*,2%,?,?,-16%,-20%
CCOC(=O)c1c(Oc2ccc(OC)cc2)nnc(-c2ccccc2)c1-c1ccccc1,i,16µM*,i,?,.,.
O=C(Nc1ccccc1)Nc1ccc2snnc2c1,i,?,?,18µM*,?,?
CC(C)(C)c1ccc(Oc2ccc(NC(=O)c3ccco3)cn2)cc1,?,1.8µM*,i,1.6µM*,18µM*,7.3µM*
